The source of these data is PubChem BioAssay (NCI).

Structures are written as SMILES. This is part of a sample that, as a whole, favours compounds with a hit. Of some 83,000 tested, about 20% had one in any assay.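 Each cell line was grown in a 96-well plate and treated with one concentration of compound for 48 hours. Values below 10 were considered active.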 Calls of active or inactive are those of the source.

The assay concerns HL-60(TB) leukemia. Kind of assay: NCI-60 one-dose screen, 48 h (100 = growth as untreated, 0 = no growth, -100 = all killed). Particulars: 10 µM unless noted.
On to `COc1ccc(/C=C2\COc3ccc(O)cc3C2=O)cc1OC`, for which the growth is 3.81% (active).
`Nc1ccc2c(c1)Cc1cc(N)c(N)cc1-2`: the growth was 78.1% (inactive).
Under `NC(=O)CC1(O)C=C(Br)C(=O)C(Br)=C1` stands -27.9% (active); under `CCN(CC)CCCNc1cc(OC)cc2cccnc12`, 94.7% (inactive).
For `COc1ccc(OC)c([N+](=O)[O-])c1C(=O)CNC(C)=O`, the growth is 104% (inactive).
In the case of `COc1cc2ncnc(NC3CCC(O)CC3)c2cc1OC` (stereo not drawn), the growth was 97.7% (inactive).
In the case of `O=C(COc1ccc(-c2nc3cc(Cl)c(Cl)cc3[nH]2)cc1)N=Nc1c(O)[nH]c2ccccc12`, the growth is 68.5% (inactive).
The figure for `Cc1ccc(Cl)cc1Nc1nc(C(F)(F)F)ccc1C(=O)N/N=C/c1cccnc1` is 3.36% (active).
Take `COc1cc(C(=O)/C=C/c2c(-c3cccs3)nc3sc(C)cn23)cc(OC)c1OC`: the growth is -18.4% (active).
Under `COc1cc(/C=C2\C=C(c3ccccc3)N(CCc3ccccc3)C2=O)cc(OC)c1OC` stands 80.3% (inactive); under `C=C1C(=O)O[C@H]2[C@H]1CC/C(COC(=O)c1cc3ccccc3s1)=C\CC[C@@]1(C)O[C@@H]21`, -33.8% (active).
The figure for `c1csc(C2=NN3C(C2)c2ccccc2OC3c2ccncc2)c1` (stereo not drawn) is 97.8% (inactive).
The figure for `O=C(Nc1ncc(Cc2cc(C(F)(F)F)ccc2Cl)s1)c1cccs1` is 30.6% (inactive); for `CCCS(=O)(=O)Nc1ccc(F)c(C(=O)c2c[nH]c3ncc(-c4ccc(OCCCC5CCCCN5)nc4)cc23)c1F` (stereo not drawn) it is 97.4% (inactive); for `COC(=O)C(Cc1ccccc1)NC(=O)c1ccc(NC(=O)c2[nH]c(C)c(Cl)c2Cl)c(OC(C)C)c1` (stereo not drawn) it is 99.7% (inactive).
In the case of `c1ccc(Cn2cc(-c3nc4ccccc4s3)c3cccnc32)cc1`, the growth was 115% (inactive).
In the case of `CC(=O)Nc1ccc(/C=N/N2CCCCCC2)cc1`, the growth is 95.1% (inactive).
On to `COc1ccc(-c2nn(-c3cccc(NC(=O)Nc4ccc(Cl)c(C(F)(F)F)c4)c3)cc2-c2ccncc2)cc1Cl`, for which the growth is -11.3% (active).
The figure for `CCOC(=O)NC(C)C` is 68% (inactive).
Take `COc1cc2nc(Nc3cccc(C(=O)O)c3)nc(N)c2cc1OC`: the growth was 109% (inactive).
With `O=C(/C(=C/c1ccccc1)CBr)c1ccccc1`, the growth is 9.09% (active).
Under `COc1ccc(NC(=O)C2CC3C=CC2C3)c([N+](=O)[O-])c1` (stereo not drawn) stands 86.2% (inactive).
With `C=C1C(=O)O[C@H]2[C@H]1CC/C(COC(=O)c1ccc(Cl)nc1)=C\CC[C@@]1(C)O[C@@H]21`, the growth was -55.1% (active).
Consider `CCn1cc(-c2ccnc(NCCNS(=O)(=O)c3cccc4ccccc34)c2)c(-c2cccc(O)c2)n1`, for which the growth is 103% (inactive).
The figure for `CCOC(=O)/C(=C/c1ccccc1)C(=O)c1ccccc1` is 34.5% (inactive).
Under `Cc1ccc(C(=O)/C(=C/c2ccc([N+](=O)[O-])cc2)SCc2ccc(Cl)cc2)cc1` stands 58% (inactive); under `CN1CCN(c2ccc3nc(-c4[nH]ncc4Nc4ncnc5[nH]ccc45)[nH]c3c2)CC1`, -28.6% (active).
The figure for `Cc1ccc(S(=O)(=O)c2nc(-c3ccccc3)oc2SCC(N)=O)cc1` is 65.3% (inactive).
